This note sets out measurements from PubChem BioAssay.

Values joined by “and” are separate entries in the source; they are usually repeats but may differ in a detail not shown here. Identical values can stand only once. Inconclusive results are not listed. Active and inactive are the calls of the source. Unless noted, no cut-off is given here; in the data, nearly all actives have AC50 up to about 27 µM.

Assay [1] in a line: growth inhibition of DIPG glioma cells, dose response, cell-based, SU-DIPG-XVII, MIPE5.0, CellTiter-Glo, qHTS (AID 1347060; cut-off not given, nearly all actives have AC50 up to about 26 µM;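 for AC50: cells exposed to compound for 48 hours before viability readout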). The settings on record: SU-DIPG-XVII viability, CellTiter-Glo ATP luminescence. In general terms: ATP-based viability assays read luminescence as a measure of living cells.
Assay [2] in a line: growth inhibition of DIPG glioma cells, dose response, cell-based, SU-DIPG-XIII, MIPE5.0, CellTiter-Glo, qHTS (AID 1347064; cut-off not given, nearly all actives have AC50 up to about 23 µM;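 for AC50: cells exposed to compound for 48 hours before the viability read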). Particulars: SU-DIPG-XIII viability, CellTiter-Glo ATP luminescence.
A short description of assay [3]: growth inhibition of DIPG glioma cells, dose response, cell-based, JHH-DIPG-1, MIPE4.0, CellTiter-Glo, qHTS (AID 1347062).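 For AC50: cells exposed to compound for two days before readout.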 Particulars: JHH-DIPG-1 viability, CellTiter-Glo ATP luminescence.
Assay [4] can be described thus: differential killing of epithelial or mesenchymal cells, primary screen, imaging, PC-3E GFP, TEM4-18 mCherry, co-culture (AID 1345086;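 active = compounds killing one labelled cell type while sparing the other, by normalised counts and ratio limits, not self-fluorescent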;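 for all read-outs here: cells exposed to compound for 72 h before imaging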;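 for red/green cell ratio (normalised): normalised mesenchymal count divided by normalised epithelial count so high means epithelial killing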). Particulars: imaging cell counts, at 1 µM; for red/green cell ratio (normalised): actives lie on both sides, counts scaled to control wells, 1 = unselective.
Assay [5] is described as follows: growth inhibition of DIPG glioma cells, dose response, cell-based, SU-DIPG-IV, MIPE4.0, CellTiter-Glo, qHTS (AID 1347063; cut-off not given, nearly all actives have AC50 up to about 30 µM;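 note: compound exposure lasted 48 hours before the viability readout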). Particulars: SU-DIPG-IV viability, CellTiter-Glo ATP luminescence.
The nature of assay [6]: growth inhibition of DIPG glioma cells, dose response, cell-based, SU-DIPG-XIII, MIPE4.0, CellTiter-Glo, qHTS (AID 1347061; cut-off not given, nearly all actives have AC50 up to about 37 µM;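 note: cells exposed to compound for 48 hours before readout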). The settings on record: SU-DIPG-XIII viability, CellTiter-Glo ATP luminescence.
Assay [7] concerns Aerobactin synthetase IucA (Klebsiella pneumoniae). In words: IucA aerobactin synthetase inhibitors, biochemical, Tocris library, absorbance (AID 1345561; call rule not given here;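 note: 100% = enzyme without compound and 0% = no enzyme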). The settings on record: purified IucA enzyme assay, absorbance (OD) read-out; stronger effect = lower value;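 tested at 8 µM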.
The mark [8] stands for this setting: measured here: epithelial PC-3E GFP cell survival.
Where [9] appears, read: measured here: mesenchymal TEM4-18 mCherry cell survival.

Consider `C#C[C@]1(O)CC[C@H]2[C@@H]3CCc4cc(O)ccc4[C@H]3CC[C@@]21C`, for which the AC50 (commonly the concentration giving half of the maximal activity seen) in assay [1] is 16.6 µM (active). Further, the call in assay [2] was inactive.

On to `C[C@H]1O[C@@H](n2cc(F)c(=O)[nH]c2=O)[C@H](O)[C@@H]1O`, for which the call in assay [3] was inactive.

`Clc1ccc(C(c2ccccc2Cl)C(Cl)Cl)cc1` (stereo unspecified): the red/green cell ratio (normalised) in assay [4] is 0.98 (inactive). Further, the normalised cell number worked out at 1.11 in assay [4] (setting [8]) and 1.08 in assay [4] (setting [9]). For the same compound, the AC50 in assay [5] was 16.6 µM (active); in assay [2], 18.6 µM (active).

Turning to `O=c1[nH]c(=O)n([C@H]2C[C@H](O)[C@@H](CO)O2)cc1F`, the AC50 in assay [6] is 13.2 µM (active); in assay [3] it was 1.48 µM (active).

As for `CC1(C)O[C@@H]2C[C@H]3[C@@H]4C[C@H](F)C5=CC(=O)C=C[C@]5(C)[C@@]4(F)[C@@H](O)C[C@]3(C)[C@]2(C(=O)CO)O1`, the outcome in assay [1], in assay [6], in assay [3] and in assay [2] was inactive.

As to `CCOC(=O)O[C@]1(C(=O)OCCl)CC[C@H]2[C@@H]3CCC4=CC(=O)C=C[C@]4(C)[C@H]3[C@@H](O)C[C@@]21C`, the compound was classed as inactive in assay [1], in assay [6], in assay [3] and in assay [2].

In the case of `CCCCOc1ccc(CC(=O)NO)cc1`, the red/green cell ratio (normalised) in assay [4] is 1.05 (inactive). For the same compound, the normalised cell number in assay [4] (setting [8]) was 0.59; in assay [4] (setting [9]), 0.61. Moreover, the AC50 is 23.5 µM (active) in assay [6] and 20.9 µM (active) in assay [5]. Besides, the result in assay [2] was inactive.

For the compound `Cc1cccc(N(C)C(=S)Oc2ccc3ccccc3c2)c1`, in assay [4], the red/green cell ratio (normalised) is 1.19 (inactive). Besides, the normalised cell number amounted to 1.22 in assay [4] (setting [8]) and 1.46 in assay [4] (setting [9]). Further, the call in assay [3] and in assay [2] was inactive.

On to `C#C[C@]1(O)CC[C@H]2[C@@H]3CCc4cc(OC)ccc4[C@H]3CC[C@@]21C`, for which the result in assay [3], in assay [5] and in assay [2] was inactive.

Take `NC[C@H](O)c1ccc(O)c(O)c1`: the compound was classed as inactive in assay [1] and in assay [5].

For the compound `CC(=O)O[C@]1(C(C)=O)CC[C@H]2[C@@H]3C=C(Cl)C4=CC(=O)[C@@H]5C[C@@H]5[C@]4(C)[C@H]3CC[C@@]21C`, the AC50 was 23.5 µM (active) in assay [1], 23.5 µM (active) in assay [3] and 9.35 µM (active) in assay [5].

For `C=C[C@@]1(C)CC(=O)[C@]2(O)[C@@]3(C)[C@@H](O)CCC(C)(C)[C@@H]3[C@H](O)[C@H](OC(C)=O)[C@@]2(C)O1`, the remaining activity (in general, the signal under treatment as a percentage of the control signal) in assay [7] is 113% (inactive).

Turning to `CC(=O)N(O)CCCCCNC(=O)CCC(=O)N(O)CCCCCNC(=O)CCC(=O)N(O)CCCCCN`, the red/green cell ratio (normalised) in assay [4] was 1.51 (inactive). Further, the normalised cell number in assay [4] (setting [8]) turned out to be 1.1; in assay [4] (setting [9]) it was 1.67. Besides, the AC50 in assay [2] is 7.42 µM (active).

In the case of `COc1ccc(C(=O)CC(=O)c2ccc(C(C)(C)C)cc2)cc1`, in assay [4], the red/green cell ratio (normalised) was 1.31 (inactive). The results for the normalised cell number in assay [4] (setting [8]) and in assay [4] (setting [9]) were 0.9 and 1.18, respectively. The values for the AC50 in assay [3] and in assay [5] were 3.72 µM (active) and 5.26 µM (active), respectively.

For `CC(=O)O[C@H]1C[C@@H]2CC[C@@H]3[C@H](CC[C@@]4(C)[C@H]3C[C@H]([N+]3(C)CCCCC3)[C@@H]4OC(C)=O)[C@@]2(C)C[C@@H]1N1CCCCC1`, the compound was classed as inactive in assay [1], in assay [6], in assay [3] and in assay [5].

For `C[C@]12CC[C@@H]3c4ccc(O)cc4CC[C@H]3[C@@H]1C[C@@H](O)[C@@H]2O`, the outcome in assay [2] was inactive.

With `CO[C@@]12[C@H](COC(N)=O)C3=C(C(=O)C(C)=C(N)C3=O)N1C[C@@H]1N[C@@H]12`, the AC50 in assay [1] was 0.417 µM (active); in assay [3], 16.6 µM (active); in assay [5], 0.469 µM (active); in assay [2], 7.42 µM (active).

For the compound `COc1cc(/C=C/C(=O)CC(=O)/C=C/c2ccc(O)c(OC)c2)ccc1O`, the AC50 in assay [5] is 30.3 µM (active); in assay [2], 16.6 µM (active).

Take `CC1=C(C(=O)O)N2C(=O)[C@@H](NC(=O)[C@H](N)C3=CCC=CC3)[C@H]2SC1`: the result in assay [3] was inactive.

With `O=C(N[C@H](CO)[C@H](O)c1ccc([N+](=O)[O-])cc1)C(Cl)Cl`, in assay [4], the red/green cell ratio (normalised) is 0.78 (inactive). Moreover, the normalised cell number in assay [4] (setting [8]) was 1.21; in assay [4] (setting [9]), 0.95. The result in assay [3] and in assay [5] was inactive.

For the compound `Nc1ccc(S(N)(=O)=O)cc1`, the result in assay [1], in assay [6], in assay [3], in assay [5] and in assay [2] was inactive.

In the case of `COC(=O)[C@@H]1[C@H]2C[C@H]3c4[nH]c5ccccc5c4CCN3C[C@@H]2CC[C@@H]1O`, the compound was classed as inactive in assay [1], in assay [6], in assay [3] and in assay [2].

Consider `CCCCC(=O)O[C@]1(C(=O)CO)[C@@H](C)C[C@H]2[C@@H]3CCC4=CC(=O)C=C[C@]4(C)[C@@]3(F)[C@@H](O)C[C@@]21C`, for which the outcome in assay [1] was inactive.

As to `CC1(C)O[C@H]2CC(=O)OC[C@]23[C@H]2CC[C@@]4(C)[C@H](c5ccoc5)OC(=O)[C@H]5O[C@]54[C@]2(C)C(=O)C[C@@H]13`, the compound was classed as inactive in assay [3] and in assay [5].

Turning to `CCn1cc(C(=O)O)c(=O)c2cc(F)c(N3CCNC(C)C3)c(F)c21` (stereo unspecified), in assay [4], the red/green cell ratio (normalised) was 1.03 (inactive) and 0.91 (inactive). The normalised cell number was 1.03 and 1.1 in assay [4] (setting [8]); 1.07 and 1 in assay [4] (setting [9]). Also, the result in assay [3], in assay [5] and in assay [2] was inactive.

Turning to `C#C[C@]1(O)CC[C@H]2[C@@H]3[C@H](C)CC4=C(CCC(=O)C4)[C@H]3CC[C@@]21C`, in assay [2], the call was inactive.

For `Cc1onc(-c2ccccc2)c1C(=O)N[C@@H]1C(=O)N2[C@@H]1SC(C)(C)[C@@H]2C(=O)O`, the compound was called inactive in assay [6], in assay [3] and in assay [5].

Turning to `CNC[C@H](O)c1ccc(O)c(O)c1`, the compound was classed as inactive in assay [1], in assay [6], in assay [3], in assay [5] and in assay [2].

As to `COc1cnc(NS(=O)(=O)c2ccc(N)cc2)nc1`, the red/green cell ratio (normalised) in assay [4] is 1.15 (inactive). Moreover, the normalised cell number in assay [4] (setting [8]) was 0.87; in assay [4] (setting [9]), 0.99. In addition, in assay [3], the AC50 is 2.96 µM (active).

For `Cc1cc(C(C)(C)C)cc(C)c1CC1=NCCN1`, the red/green cell ratio (normalised) in assay [4] is 1.16 (inactive). The normalised cell number in assay [4] (setting [8]) turned out to be 1.07; in assay [4] (setting [9]), 1.24. In addition, in assay [2], the outcome was inactive.

Take `CCC(=O)O[C@]1(C(=O)SCF)[C@H](C)C[C@H]2[C@@H]3C[C@H](F)C4=CC(=O)C=C[C@]4(C)[C@@]3(F)[C@@H](O)C[C@@]21C`: the remaining activity in assay [7] is 125% (inactive). In addition, the compound was called inactive in assay [1], in assay [3] and in assay [5].

Turning to `Cc1onc(-c2ccccc2Cl)c1C(=O)N[C@@H]1C(=O)N2[C@@H]1SC(C)(C)[C@@H]2C(=O)O`, the red/green cell ratio (normalised) in assay [4] is 1.1 (inactive). Besides, the normalised cell number amounted to 1.34 in assay [4] (setting [8]) and 1.48 in assay [4] (setting [9]). For the same compound, the result in assay [6] and in assay [5] was inactive.

As for `CCN1CCN(C(=O)N[C@@H](C(=O)N[C@@H]2C(=O)N3C(C(=O)O)=C(CSc4nnnn4C)CS[C@H]23)c2ccc(O)cc2)C(=O)C1=O`, the AC50 in assay [1] was 26.3 µM (active). For the same compound, the compound was classed as inactive in assay [2].

Take `CN(C)CCC=C1c2ccccc2C=Cc2ccccc21`: the red/green cell ratio (normalised) in assay [4] is 1.06 (inactive). Further, the normalised cell number in assay [4] (setting [8]) is 1.13; in assay [4] (setting [9]), 1.19. Further, the compound was classed as inactive in assay [6] and in assay [5].

As for `NC(=O)c1ncn([C@@H]2O[C@H](CO)[C@@H](O)[C@H]2O)c1O`, the compound was classed as inactive in assay [1], in assay [6] and in assay [2].

Take `C[C@@](Cc1ccc(O)c(O)c1)(NN)C(=O)O`: the remaining activity in assay [7] is 93.6% (inactive).

In the case of `NC(N)=N/N=C/c1c(Cl)cccc1Cl`, the remaining activity in assay [7] is 99.1% (inactive).

As for `CC(C)NC[C@@H](O)COc1cccc2ccccc12`, the remaining activity in assay [7] is 109% (inactive).
